Laboratory results from publication PMC5540273 (PLoS ONE, 2017).
Read-outs that look alike come from different tables or passages of the source.

How the values were obtained:
[1] = tested on: T1, GRK2; conditions: concentration: 1 μM, replicates: in singlicate; n = 1
T1 construct: gene ADRBK1

[2] = tested on: T2, GRK3; conditions: concentration: 1 μM, replicates: in singlicate; n = 1
T2 construct: gene ADRBK2

[3] = tested on: GRK4; conditions: concentration: 1 μM, replicates: in singlicate; n = 1
[4] = tested on: GRK7; conditions: concentration: 1 μM, replicates: in singlicate; n = 1
[5] = tested on: GSK3A; conditions: concentration: 1 μM, replicates: in singlicate; n = 1
[6] = tested on: GSK3B; conditions: n = 1
[7] = tested on: T3, HASPIN; conditions: concentration: 1 μM, replicates: in singlicate; n = 1
T3 construct: gene GSG2

[8] = tested on: HCK; conditions: concentration: 1 μM, replicates: in singlicate; n = 1
[9] = tested on: HIPK1; conditions: concentration: 1 μM, replicates: in singlicate; n = 1
[10] = tested on: HIPK2; conditions: concentration: 1 μM, replicates: in singlicate; n = 1
[11] = concentration: 1 μM, replicates: in singlicate
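Also: KINOMEscan kinase panel screen.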

Compound	%Inh [1] [%]	%Inh [2] [%]	%Inh [3] [%]	%Inh [4] [%]	%Inh [5] [%]	%Inh [6, 11] [%]	%Inh [7] [%]	%Inh [8] [%]	%Inh [9] [%]	%Inh [10] [%]	%Inh ([6]; 1 µM) [%]
Cc1c(Cn2c(C)nn3c(=O)cc(N4CCO[C@H](C)C4)nc23)cccc1C(F)(F)F [GSK2373690]	0	18	3	0	13	6	0	0	13	0	–
Nc1nc(-c2ccccc2F)c(-c2ccnc3ccccc23)s1 [GW560459]	0	50	0	0	3	0	25	0	0	0	–
CN1C(=O)C(Nc2ccccc2)=C(c2ccccc2)C1=O [SB-300079]	0	0	0	0	9	3	15	13	28	9	–
COc1cc(Nc2nccc(N3CCC(NC(=O)C(C)c4ccc(Cl)cc4)C3)n2)cc(OC)c1OC (stereo not drawn) [GSK1379757]	0	17	37	0	0	0	21	11	0	0	–
COc1ccc(-n2cnc3c(N)ncnc32)cc1 [SKF-97236]	12	0	22	3	6	15	0	0	24	5	–
O=C(NCCNc1ccnc(Nc2ccc(F)cc2)n1)Nc1ccc2c(c1)OCO2 [GSK1379882]	0	0	0	0	34	6	0	0	0	0	–
Cc1cccc(-c2nc(Nc3ccc4c(cnn4C)c3)c3ccccc3n2)n1 [GW876731]	16	5	0	15	18	0	11	0	0	14	–
COc1ccc(-c2cc3c(C)nc(N)nc3n([C@H]3CC[C@H](O)CC3)c2=O)cn1	0	14	0	1	0	0	0	0	0	0	–
COc1cccc(C2=C(N(C)c3ccccc3)C(=O)NC2=O)c1 [SB-334865]	0	5	0	0	0	24	2	0	0	0	–
COc1ccc(CNC(=O)NC2CCN(c3ccnc(Nc4ccc(F)cc4)n3)C2)cc1 (stereo not drawn) [GSK1379706]	0	51	19	0	23	1	32	0	19	13	–
Nc1nc(N)c2nc(-c3ccccc3)[nH]c2n1 [SKF-12778]	13	9	18	4	0	0	0	3	5	11	–
Cc1nnc(-c2ccc3ncn(-c4ccc(S(C)=O)cc4)c3c2)o1 (stereo not drawn)	0	0	0	0	74	36	0	13	28	10	–
Cl.NS(=O)(=O)c1cccc(Nc2cc(-c3ccc(F)cc3)n[nH]2)c1 [GW824645]	0	21	0	0	0	6	51	13	36	10	–
COc1cc(Nc2nccc(N3CCC(NC(=O)C4COc5ccccc5O4)C3)n2)cc(OC)c1OC (stereo not drawn) [GSK1379761]	0	38	0	0	0	3	55	0	0	0	–
O=C(Nc1n[nH]c2nc(-c3ccccc3)c(Cl)cc12)C1CC1 [SB-734909]	0	83	17	0	90.6	–	0	0	20	0	56
COc1cc2ncn(-c3cc(OCc4ccncc4)c(C(N)=O)s3)c2cc1OC [GSK336313]	0	0	0	0	15	7	0	0	15	0	–
CN(C)c1cc(-c2ccc3c(N)n[nH]c3c2)nc(N)n1 [GSK2219329]	0	0	0	0	0	5	0	0	0	0	–
C[C@@H]1CC[C@H](C(=O)NC2CCCCC2)CN1c1cc(-c2ccc3c(N)n[nH]c3c2)nc(N)n1 [GSK2291363]	0	32	45	0	5	17	2	0	9	0	–
COc1cc2ncn(-c3cc(OCc4ccc(S(C)(=O)=O)cc4)c(C(N)=O)s3)c2cc1OC [GW869979]	45	0	1	0	3	0	40	0	0	9	–
CCn1c(-c2nonc2N)nc2ccccc21 [SB-693162/GW549034]	0	14	30	25	0	37	0	0	29	45	–
Cc1ccc(-c2ccc3c(ccc4sc5c(c43)NC[C@@H](C)N=C5N(C)C)n2)cn1	0	1	0	0	0	0	23	14	0	0	–
COc1ccc(-c2cc3c(C)nc(N)nc3n([C@H]3CC[C@H](OCCO)CC3)c2=O)cn1	17	0	1	1	0	1	33	13	17	0	–
CCCC(=O)Nc1n[nH]c2ncc(-c3cccc4ccccc34)cc12 [SB-642057]	0	0	0	0	87	–	0	1	0	0	33

Compound	%Inh [1] [%]	%Inh [2] [%]	%Inh [3] [%]	%Inh [4] [%]	%Inh [5] [%]	%Inh [6, 11] [%]	%Inh [7] [%]	%Inh [8] [%]	%Inh [9] [%]	%Inh [10] [%]	%Inh ([6]; 1 µM) [%]
CCC(=O)c1c(-c2ccccc2)c2cc(Cl)ccc2c(=O)n1Cc1cc(S(C)(=O)=O)n(CCC(C)(C)O)n1	0	0	0	29	0	0	43	10	33	29	–
FC(F)(F)c1ccc(-c2ncn(CCCN3CCOCC3)c2-c2ccncc2)cc1 [SB-217780]	5	0	26	0	0	25	11	8	18	52	–
CC(C)(C)c1ccc(C(=O)Nc2cn3cc(-c4ccccc4)ccc3n2)cc1	0	0	26	0	12	30	0	13	43	52	–
CCS(=O)c1ccc(-c2coc3ccc(-c4nnc(C)o4)cc23)cc1 (stereo not drawn)	0	5	21	19	91.6	58	17	33	30	43	–
Nc1n[nH]c2ncc(-c3ccccc3)cc12 [SB-517081]	0	22	21	0	34	–	0	0	0	0	20
O=C1NC(=O)C(c2ccccc2)=C1Nc1cccc(O)c1 [SB-390534]	0	0	3	0	30	–	6	6	8	18	20
Nc1ncnc2c1ncn2-c1cccc2ccccc12 [SKF-97184]	0	0	14	4	8	23	60	7	34	0	–
COC(=O)c1c(-c2ccccc2)c2cc(C)ccc2c(=O)n1Cc1ccccc1	0	0	28	0	0	0	0	0	0	0	–
CCc1nc(-c2cccc(C)c2)c(-c2ccncc2)s1	0	0	0	0	27	0	0	21	30	0	–
Cn1c(=O)c(F)c(Nc2ccc(I)cc2F)c2c(=O)n(OC[C@H](O)CO)cnc21	0	0	0	0	0	3	4	10	52	0	–
OCCCNc1nccc(-c2c(-c3cccc(C(F)(F)F)c3)nn3cc(C(F)(F)F)ccc23)n1 [GW630813]	0	37	0	0	0	2	21	0	0	0	–
Cc1cccc(-c2cc(-c3c[nH]nc3-c3ccccn3)ccn2)c1 [GW679395]	0	39	0	0	17	7	25	0	0	0	–
CCn1c(-c2ccoc2)nc2cnccc21 [SB-733887]	0	0	0	93.9	35	22	37	0	0	0	–
Nc1ncnc2c1ncn2-c1ccc(Cl)cc1 [AH2635]	0	41	0	0	14	0	21	0	0	0	–
COc1cc2ncn(-c3cc(OCCCc4ccccc4)c(C(N)=O)s3)c2cc1OC [GSK205189]	0	0	13	0	10	0	0	4	9	0	–
Cc1cc(Nc2nc(-c3cccc(C)n3)nc3ccccc23)ccn1 [GW872411]	0	0	35	0	0	0	0	7	0	0	–
CCC(=O)c1c(-c2ccccc2)c2cc(Cl)ccc2c(=O)n1Cc1cc(S(C)(=O)=O)n(CC(F)F)n1	0	0	4	0	0	0	26	0	25	0	–
COC(=O)c1c(-c2ccccc2)c2cc(Br)ccc2c(=O)n1Cc1ccc(NC(=O)CCC(=O)O)cc1	19	8	0	31	0	15	6	14	26	28	–
CCCNC(=O)Nc1ccc(Oc2ncnc3ccn(C)c23)cc1	40	0	6	29	0	21	41	7	35	29	–
Cc1nnc(-c2ccc(C)c(-c3ccc(C(=O)O)cc3)c2)o1 [GW608005]	0	0	0	0	7	0	0	0	0	0	–
COc1ccc(Nc2nccc(N3CCC(NS(=O)(=O)c4ccc(NC(C)=O)cc4)C3)n2)cc1 (stereo not drawn) [GSK1379729]	3	0	49	0	0	7	19	7	0	20	–
O=C(NCc1cccs1)c1cc(C(=O)c2c(Cl)cccc2Cl)c[nH]1 [GW823670]	16	25	8	0	0	0	0	25	17	0	–
COc1cc(OC)cc(-c2cc3cnc(N)nc3nc2NC(=O)NC(C)(C)C)c1	0	0	13	9	0	0	0	0	15	0	–

Compound	%Inh [1] [%]	%Inh [2] [%]	%Inh [3] [%]	%Inh [4] [%]	%Inh [5] [%]	%Inh [6, 11] [%]	%Inh [7] [%]	%Inh [8] [%]	%Inh [9] [%]	%Inh [10] [%]	%Inh ([6]; 1 µM) [%]
Nc1ncnc2c1ncn2-c1cccc(F)c1 [SKF-97560]	61	40	0	4	18	13	45	0	12	16	–
COc1cc2nccc(Nc3ccc(OCc4ccc(NC(C)=O)cc4)cc3)c2cc1OC.Cl [GW440135]	0	17	23	4	0	0	18	0	0	0	–
Cc1nc(N(C)[C@H]2CN(C(=O)CC#N)CC[C@H]2C)c2cc[nH]c2n1	0	0	0	0	9	0	0	0	6	0	–
COc1cc(Nc2ccnc3ccc(C(F)(F)F)cc23)cc(OC)c1OC [GW577382]	0	25	0	0	0	3	29	38	5	0	–
CCc1ccc(-c2ccc3c(c2)-c2nn(C)cc2S(=O)(=O)N3C)cc1	0	0	0	0	30	0	23	2	0	0	–
Cc1ccccc1COc1cc(-n2cnc3cc(Cl)ccc32)sc1C(N)=O [GW813349]	0	0	2	0	17	14	16	11	30	24	–
Nc1nccc2scc(-c3ccc4c(c3)CCN4C(=O)Cc3ccccc3)c12 [GSK2576924]	4	100	0	0	11	2	0	0	0	0	–
O=C(Nc1n[nH]c2cc(-c3ccccc3F)ccc12)C1CC1 [SB-733371]	0	0	26	0	24	19	22	0	2	0	–
Fc1cccc(CSc2nnc(-c3ccc4c(c3)CCO4)o2)c1	35	10	0	19	64	–	20	1	18	30	37
O=c1cc(N2CCOCC2)nc2n(Cc3ccc(F)c(Cl)c3)ccn12 [GSK2297099]	0	0	0	0	0	8	0	0	7	0	–
O=C(Nc1ccc2c(c1)OCO2)NC1CCN(c2ccnc(NCc3ccc(F)cc3)n2)CC1 [GSK1379859]	0	0	0	0	2	8	0	0	0	0	–
CN1C(=O)C(Nc2cc(Cl)c(O)c(Cl)c2)=C(c2ccc(Cl)cc2)C1=O [SB-404321]	22	28	96.7	0	0	0	0	0	0	38	–
CCS(=O)(=O)c1ccc(OC)c(Nc2ncc(-c3ccc(F)cc3)o2)c1.Cl [GW591947]	0	0	0	0	8	0	0	0	33	0	–
COc1cccc(-n2cnc3c(N)ncnc32)c1 [SKF-97416]	0	11	10	27	0	35	0	8	18	22	–
Nc1n[nH]c2nnc(-c3ccccc3)c(-c3ccccc3)c12 [GW554060]	0	44	6	0	91	–	10	0	50	86	42
CCC(=O)c1c(-c2ccccc2)c2cc(Cl)ccc2c(=O)n1Cc1cc(C(=O)NC2CC2)n(C)n1	0	23	0	12	0	13	25	22	0	8	–
COC(=O)c1c(-c2ccccc2)c2cc(Br)ccc2c(=O)n1Cc1ccc(S(C)(=O)=O)cc1	14	0	0	35	0	19	31	9	33	18	–
Cc1ccc(Oc2ccc(Nc3ncnc4cc[nH]c34)cc2C)cn1	0	28	0	44	0	0	8	16	20	11	–
COc1cc2ncn(-c3cc(OCc4ccncc4Br)c(C(N)=O)s3)c2cc1OC [GW854278]	5	0	35	4	7	0	5	3	0	4	–
CCC(=O)c1c(-c2ccccc2)c2cc(Cl)ccc2c(=O)n1Cc1ccc(C(=O)O)cc1	0	0	16	0	3	0	42	0	10	0	–
Cc1nn2c(=O)cc(N3CCOCC3)nc2n1Cc1cccc(Cl)c1Cl [GSK2342769]	0	83	2	0	10	13	8	0	0	0	–
COc1cc2nccc(Nc3cccc(Oc4ccccc4)c3)c2cc1OC.Cl [GW284543]	28	16	7	0	5	0	11	44	0	25	–
Cl.c1ccc(Cn2cnc3cc(Nc4ncnc5ccccc45)ccc32)cc1 [GW272142]	0	50	0	0	0	1	0	0	0	0	–
